Laboratory results taken from ChEMBL document CHEMBL3988442, “University of Dundee, Small-Polar-MMV Screening Library” (2021).

Molecular target: AMP-activated protein kinase, AMPK (Homo sapiens) (UniProt P54646+O43741+P54619+Q9UGJ0+Q9Y478+Q13131+Q9UGI9)
Test: AMP-dependent Kinase enzyme assay. An in vitro enzyme assay that detects ADP turnover that is directly proportional to AMPK activity. This uses naive AMPK that is activated during the assay with MK-8722
Format: functional
Parameters: scale not given: direction of the effect not stated beside the values
Settings: 30 µM

Row | SMILES | Percent Effect [%]
1 | O=S(=O)(NCCCn1cncn1)c1ccc2c(c1)CCCC2 | 6.33
2 | Cc1ccc(OCC2CCCN(C(=O)c3csc(CN(C)C)n3)C2)cc1 (centres undefined) | 14.7
3 | CCOc1ccc(CN2CCOCC2c2[nH]ncc2C)cc1CO (centres undefined) | 22.7
4 | Cc1noc(C)c1CN1CCCC1c1nnc2ccccn12 (centres undefined) | -3.49
5 | COCCc1noc(CN2CCN(c3ccc(OC)cc3)C(=O)C2C)n1 (centres undefined) | 4.12
6 | CCc1cc(CNC(=O)c2cc(NC(=O)C(C)C)ccc2Cl)[nH]n1 | 0.911
7 | CCc1ncc2c(n1)CN(c1cc(NC3CC3)nc(N)n1)C2 | -118
8 | CNS(=O)(=O)c1ccc(CN2CCN3CCNC(=O)C3C2)cc1 (centres undefined) | -3.21
9 | Cc1ccccc1N1CCN(C(=O)CCc2nncn2C)C(C)C1 (centres undefined) | 6.58
10 | CCCC(C#N)NC(=O)c1sccc1CC (centres undefined) | 6.7
11 | CC(C)[C@@H]1CN(C(=O)CN(C)Cc2ccc(F)cc2)C[C@H]1C(=O)O | 0.85
12 | O=C(c1cccc(-n2cnnc2)c1)N1C[C@@H](O)[C@H](N2CCOCC2)C1 | 15.5
13 | CC(CNC(=O)CCCn1cncn1)N1CCc2ccccc2C1 (centres undefined) | 14.6
14 | O=C(c1cccnc1)N1CCOC(Cc2ccccc2Cl)C1 (centres undefined) | 11
15 | O=C(NC1CCN(C2CC2)C1)c1cn(-c2ccc(F)cc2)nn1 (centres undefined) | -3.53
16 | Cc1noc(C)c1-c1n[nH]c2c1CN(S(=O)(=O)c1cccnc1)CC2 | 1.02
17 | COCC(C)(O)CNC(=O)c1cc(-c2cc(OC)ccc2OC)nn1C (centres undefined) | 1.19
18 | CCCN(CCO)C(=O)c1cc(COc2ccc3c(c2)CCCC3)on1 | 5.46
19 | Cc1cc(N2CCOC(c3ccc(N(C)C)cn3)C2)nc(N)n1 (centres undefined) | 7.96
